These results are taken from PubChem BioAssay.

The test system of test [1] is Human papillomavirus type 1a protein E7 (residues 44-93). Put plainly: HPV1a E7 fragment binders on microarrays, primary screen, biochemical, small-molecule microarray, residues 44-93, 635 nm fluorescence (AID 1108).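 Also: E7 fragment applied at 1 µg/mL in TBST for 1 h at 4 C; score combines spot fluorescence with its signal to noise ratio.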 Particulars: small-molecule microarray binding, fluorescence 635 nm; higher = more signal.
Test [2] can be described thus: modulators of HCV replicon luciferase signal, primary screen, HCV replication inhibitor project, Huh7 cells, luciferase reporter (AID 1109).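 Also: huh7 hepatoma cells harbouring a luciferase neomycin HCV replicon reporter; luciferase luminescence as measure of HCV replicon replication; test concentration not given here.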 Particulars: 48 h, higher = more signal. A general note: Replicon systems follow genome replication, usually without infectious particles.
Test [3] addresses Left-right determination factor 2 (Homo sapiens) (UniProt O00292). Put plainly: LEFTY2 binders on small-molecule microarrays, primary screen, biochemical, small-molecule microarray, 635 nm fluorescence scan (AID 1110). The settings on record: LEFTY2 binding, higher = more signal.
In test [4] the target is Calmodulin-1 (Homo sapiens) (UniProt P0DP23). Put plainly: CALM1 binders on microarrays, EGTA buffer, profiling panel, biochemical, small-molecule microarray, Cy5-labelled CALM1 (AID 1111).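 Also: labelled calmodulin applied in Tris saline Tween buffer holding calcium plus EGTA and DTT.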 Particulars: Cy5-CALM1 binding fluorescence, higher = more signal.
Test [5] has the same target. Put plainly: calcium-bound CALM1 binders on microarrays, profiling panel, artefact control for SMM control-protein annotation, biochemical, small-molecule microarray, Cy5-labelled CALM1, plus calcium (AID 1112).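 Also: score merges spot fluorescence with signal to noise from triplicate slides.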 The settings on record: Cy5-CALM1 binding fluorescence, higher = more signal.
A short description of test [6]: small-molecule microarray binders of probe aWnt5a, primary screen, biochemical, biotinylated probe, 635/667 nm fluorescence (AID 1113).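 Also: score merges 667 nm fluorescence intensity with signal-to-noise per printed feature.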 Particulars: higher = more signal.
A short description of test [7]: small-molecule microarray binders of probe aShh, primary screen, biochemical, biotinylated probe, 635/667 nm fluorescence (AID 1114).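 Also: probe is biotin-labelled aShh protein from a stem cell growth factor screen; measures binding of labelled protein to compounds printed on the slide; score merges feature fluorescence at 667 nm with signal-to-noise.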 Particulars: higher = more signal.
The nature of test [8]: small-molecule microarray binders of probe aNog, primary screen, biochemical, biotinylated probe, 635/667 nm fluorescence (AID 1115).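 Also: probe is biotinylated aNog protein used at 0.15 µg/mL for 1 h at 4 C; z-score combines 667 nm fluorescence of each spot with its signal to noise.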 Particulars: higher = more signal.
For test [9], the target named is Torsin-1A-interacting protein 1 (Homo sapiens) (UniProt Q5JTV8). Put plainly: LAP1 binders from COS7 cell lysate, primary screen, small-molecule microarray, 635/667 nm fluorescence (AID 1116). The settings on record: COS7-hLAP1 lysate binding, 635 nm fluorescence, higher = more signal.
Test [10] addresses Alpha-bungarotoxin (Bungarus multicinctus) (UniProt P60615). Put plainly: alpha-bungarotoxin binders on microarray, profiling panel, artefact control for SMM control protein annotation, biochemical, small-molecule microarray, Alexa647 label, 635/667 nm fluorescence (AID 1117). Particulars: alpha-BTX-A647 binding fluorescence, higher = more signal.

Sequence of Alpha-bungarotoxin (Bungarus multicinctus) (P60615 whole entry, looked up): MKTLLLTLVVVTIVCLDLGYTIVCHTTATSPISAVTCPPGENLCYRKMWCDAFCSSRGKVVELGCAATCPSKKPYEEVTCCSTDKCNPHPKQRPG
Sequence of Left-right determination factor 2 (Homo sapiens) (O00292 whole entry, looked up): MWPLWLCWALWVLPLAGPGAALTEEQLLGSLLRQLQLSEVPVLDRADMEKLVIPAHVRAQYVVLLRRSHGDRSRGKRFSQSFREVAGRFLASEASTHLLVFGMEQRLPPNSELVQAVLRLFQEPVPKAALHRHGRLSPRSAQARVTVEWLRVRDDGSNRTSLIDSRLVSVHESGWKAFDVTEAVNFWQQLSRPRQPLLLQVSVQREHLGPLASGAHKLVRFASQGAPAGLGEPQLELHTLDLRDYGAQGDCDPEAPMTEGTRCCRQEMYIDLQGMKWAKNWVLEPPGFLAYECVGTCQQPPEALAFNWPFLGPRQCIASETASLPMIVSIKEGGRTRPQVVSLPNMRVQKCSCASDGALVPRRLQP
Sequence of Torsin-1A-interacting protein 1 (Homo sapiens) (Q5JTV8 whole entry, looked up): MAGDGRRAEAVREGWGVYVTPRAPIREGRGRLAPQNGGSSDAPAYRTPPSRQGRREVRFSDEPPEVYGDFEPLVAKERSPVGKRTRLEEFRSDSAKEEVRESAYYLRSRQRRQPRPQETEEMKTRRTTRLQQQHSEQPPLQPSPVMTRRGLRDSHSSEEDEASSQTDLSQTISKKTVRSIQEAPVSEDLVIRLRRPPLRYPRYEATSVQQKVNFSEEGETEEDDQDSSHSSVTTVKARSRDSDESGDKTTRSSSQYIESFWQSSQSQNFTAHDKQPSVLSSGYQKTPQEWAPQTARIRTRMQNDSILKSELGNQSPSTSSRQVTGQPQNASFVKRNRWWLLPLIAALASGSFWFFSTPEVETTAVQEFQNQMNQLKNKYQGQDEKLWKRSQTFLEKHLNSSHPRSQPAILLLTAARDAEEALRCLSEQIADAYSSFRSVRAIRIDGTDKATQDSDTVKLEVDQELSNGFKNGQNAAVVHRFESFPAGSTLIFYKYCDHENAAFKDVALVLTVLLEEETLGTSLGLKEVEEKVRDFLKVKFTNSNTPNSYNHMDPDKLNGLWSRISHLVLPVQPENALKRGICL

On to `CN1C(=O)C2C(C1=O)C1C=C(c3ccc(CO)cc3)C2C(C2CC2)N1Cc1sc2ccccc2c1Cl` (stereo not given), for which the composite z-score in test [1] is 0.946; in [3], 0.545; in test [4], 2.06; in test [5], 0.398; in test [6] it was 0.0561; in test [7], 0.079. The results for the composite z-score in [8], in test [9] and in [10] were -0.186, 2.06 and 2.87, respectively. Moreover, the z-score in [2] is -1.58.

For `O=C1O[C@H](c2ccccc2)[C@H](c2ccccc2)N2[C@H]1[C@@H](C(=O)N1CCCCCCC1)[C@]1(C(=O)Nc3ccc(C#CC4=CCCCC4)cc31)[C@H]2c1ccc(O)cc1`, the composite z-score is 1.54 in test [1]; 1.78 in [3]; 3.22 in [4]; 2.02 in test [5]; 1.68 in [6]; 3.35 in [7]. In addition, the composite z-score in test [8] turned out to be 3.53; in test [9], 5.98; in test [10], 5.18. In addition, the z-score in test [2] was -2.29.

For the compound `COCCOC(=O)N1C(=O)[C@@]2(c3ccccc31)[C@H](c1ccc(O)cc1)N1[C@H](c3ccccc3)[C@H](c3ccccc3)OC(=O)[C@H]1[C@@H]2C(N)=O`, the composite z-score in test [1] was -1.11; in test [3] it was -0.827; in [4], -0.284; in test [5] it was -0.0872; in test [6], -0.0256; in test [7], 0.0899. Besides, the composite z-score in [8] was -0.346; in test [9], -0.571; in test [10], -0.448. The compound also displayed a z-score in [2] of -0.823.

Take `[N-]=[N+]=Nc1ccccc1[C@H]1OC(c2ccc(OCCCO)cc2)=N[C@@]1(CCS(=O)(=O)c1ccccc1)C(=O)N1CCOCC1`: the composite z-score in test [1] came out at 0.946; in [3], 0.52; in test [4], 2.15; in [5], 1.24; in test [6], 0.318; in test [7] it was 1.39. The composite z-score amounted to 1.28 in [8], 2.1 in test [9] and 3.35 in test [10]. Also, the z-score in [2] was determined as 0.384.

With `CC(C)(C)OC(=O)CC[C@]1(C(=O)NCC(O)CO)N=C(c2ccc(OCCCO)cc2)O[C@H]1c1ccccc1CN=[N+]=[N-]` (stereo not given in full), the composite z-score in [1] is 0.29; in [3], -0.167; in [4] it was 2.52; in test [5] it was 0.909; in [6] it was 0.25; in test [7] it was 0.541. Further, the results for the composite z-score in test [8], in [9] and in test [10] were -0.524, 3.82 and 2.42, respectively. Moreover, in test [2], the z-score worked out at 1.15.

As to `O=c1cccc(-c2cccc3ccccc23)o1`, the composite z-score in [1] was -0.285; in [3], -0.905; in test [4], 0.088; in test [5], 0.33; in [6] it was -0.0751; in test [7] it was -0.138. The composite z-score came out at 1.25 in test [8], 0.78 in test [9] and 0.541 in test [10]. The same compound showed a z-score in test [2] of -0.497.

For `O=C1C2C=CC(C(O)c3cccc4ccccc34)N(n3cnnc3)C2C(=O)N1Cc1ccccc1` (stereo not given), the composite z-score in [1] is 0.0125; in test [3], 0.102; in test [4], 0.197; in [5], -0.151; in [6], 1.06; in test [7] it was -0.309. Besides, the composite z-score is 2.2 in test [8], 0.67 in [9] and 0.274 in test [10]. In test [2], this compound showed a z-score of -1.16.

In the case of `COC(=O)[C@@]1(Cc2ccc(OC)cc2)[C@H]2c3cc(C(=O)N(C)C)n(Cc4ccc(OC)c(OC)c4)c3C[C@H]2CN1C(=O)c1ccccc1`, the composite z-score in test [1] was 1.46; in [3], 0.0549; in test [4] it was 1.8; in [5], 1.08; in test [6], 0.294; in test [7], 0.173. The composite z-score in test [8] was found to be 1.03; in test [9], 1.15; in test [10], 1.73. Moreover, the z-score in [2] is -1.09.

Regarding `CC(=O)N1Cc2ccccc2C[C@@]2(N=C(c3ccc(OCCCO)cc3)O[C@H]2c2ccccc2)C1=O`, the composite z-score in test [1] is 0.671; in [3], 0.587; in [4] it was 1.26; in test [5] it was 0.465; in [6] it was -0.0051; in test [7] it was 0.0895. The composite z-score in [8] was found to be 0.909; in test [9], 2.05; in [10], 2.37. In addition, the z-score in [2] is -2.83.

`CCOC(=O)C[C@H]1[C@H](OC(=O)c2ccccc2-c2ccccc2)[C@@H](NC(=O)c2ccc(-c3ccccc3)cc2)c2cc(OCCCO)ccc2N1C(=O)c1ccccc1`: the composite z-score was 1.26 in test [1]; 0.572 in [3]; 0.455 in test [4]; -0.361 in test [5]; -0.16 in test [6]; -0.282 in test [7]. Moreover, the composite z-score in test [8] turned out to be 0.0273; in test [9], 0.539; in [10] it was 0.57. Also, the z-score in test [2] was -1.81.

With `CN1C(=O)C2C=CC(C(O)C(C)(C)C)N(Nc3ccccc3)C2C1=O` (stereo not given), the composite z-score in test [1] is -0.911; in [3] it was -0.428; in [4] it was -0.0143; in test [5] it was -0.395; in test [6], -0.0405; in [7], -0.24. In addition, the composite z-score in [8] was 0.779; in [9], -0.0378; in [10] it was 0.531. This compound yielded a z-score in test [2] of 0.813.

`C=C(/C(=C/C[C@@H](OC(=O)c1ccncc1)c1ccc(CO)o1)c1cc(C(=O)OC)ccc1OC)C(C)C`: the composite z-score in test [1] is 0.838; in test [3], 0.512; in [4] it was 0.224; in test [5], -0.0294; in test [6], -0.063; in test [7] it was 0.0893. Moreover, the figures for the composite z-score in test [8], in test [9] and in test [10] were 0.107, 0.815 and 0.582, respectively. Moreover, the z-score in [2] is -2.03.

Take `O=C1C2C=CC(C(O)c3ccc(B(O)O)cc3)N(Nc3ccc([N+](=O)[O-])cc3)C2C(=O)N1c1ccccc1` (stereo not given): the composite z-score was 1.38 in [1]; 0.528 in test [3]; 0.394 in test [4]; 0.218 in test [5]; -0.0107 in test [6]; -0.0146 in test [7]. Also, the values for the composite z-score in test [8], in [9] and in test [10] were 0.46, 0.151 and 0.435, respectively. Also, the z-score in test [2] was -4.39.
